Assay outcomes as filed in PubChem BioAssay.
Compounds with a hit are over-represented: about 10% of the library has one in this group of screens.
GPT2 inh: Primary qHTS assay for inhibitors of Glutamate pyruvate transaminase 2 (GPT2) | Alanine aminotransferase 2 (Homo sapiens), Q8TD30 | Potency, µM (titrated, usually from 57.7 µM), without a hit: at the top dose activity change, negative = inhibition, most hits filed as inhibitors | AID 1671188, 2021 | 100,000 compounds, 0.25% hits | Recombinant GPT2, coupled pyruvate oxidase/HRP Amplex Red fluorescence; note: nearly all actives have a fitted effect of over 60% in size
Target sequence (Q8TD30 whole entry, looked up): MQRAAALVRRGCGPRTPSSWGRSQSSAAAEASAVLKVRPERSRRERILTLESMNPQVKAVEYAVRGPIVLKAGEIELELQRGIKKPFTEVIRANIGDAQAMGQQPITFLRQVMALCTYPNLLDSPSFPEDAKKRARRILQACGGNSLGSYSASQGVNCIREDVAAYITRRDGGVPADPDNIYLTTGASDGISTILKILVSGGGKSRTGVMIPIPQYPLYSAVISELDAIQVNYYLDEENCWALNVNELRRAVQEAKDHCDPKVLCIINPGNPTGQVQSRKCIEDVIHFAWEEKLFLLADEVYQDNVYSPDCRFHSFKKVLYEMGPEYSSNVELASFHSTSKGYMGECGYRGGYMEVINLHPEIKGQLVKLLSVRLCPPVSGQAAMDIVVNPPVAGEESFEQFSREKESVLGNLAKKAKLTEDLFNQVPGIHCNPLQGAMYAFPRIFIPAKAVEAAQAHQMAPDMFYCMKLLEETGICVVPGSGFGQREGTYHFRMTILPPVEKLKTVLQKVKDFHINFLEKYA
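Fluorescence of coupled pyruvate oxidase/HRP/Amplex Red system (50uM Amplex, 30 min, dark) reports pyruvate formed by GPT2. Enzyme reaction: 10ng/uL GPT2, 2mM L-alanine, 250uM a-KG, 30 min room temperature, pH 7.5; 50uM AOA control.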
hNpr1 antagonist: Natriuretic polypeptide receptor (hNpr1) antagonism - Primary qHTS. Atrial natriuretic peptide receptor 1 (Homo sapiens), P16066. HEK293 hNpr1 GloSensor cGMP, ANP-stimulated luminescence. Potency, µM (highest dose often 46.3 µM), for inactives: top-dose activity change, negative = inhibition, actives largely listed as inhibitors. 76,000 compounds, 1.6% hits. AID 1347048, 2019; calls by dose curve; note: nearly all actives have a fitted effect of over 60% in size
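Compound pre-incubated 30 min at room temperature on GloSensor-loaded HEK293 cells stably carrying hNpr1 and the pGS-40F cGMP biosensor. Stimulation uses hNppA at 0.1 nM final; luminescence is taken at baseline and 20 min post-agonist.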
Luciferase inh: Firefly luciferase inhibition profiling of diverse chemical library using quantitative high-throughput screening. Potency, µM (doses to about 115 µM), most hits filed as inhibitors. 76,000 compounds, 2.5% hits. Luciferin 4-monooxygenase (Photinus pyralis), P08659. purified P. pyralis luciferase, luminescence, biochemical; note: nearly all actives have a fitted effect of over 65% in size
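Luminescence read by CCD imaging after purified firefly luciferase (10nM final) was added to substrate buffer holding 10uM D-luciferin and 10uM ATP, pH 7.5, pre-dosed with compound.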
NIH3T3 tox: Cytotoxic Profiling in NIH 3T3 Cell Line of Diverse Libraries Using Quantitative High-Throughput Screening; 94,000 compounds, 4.3% hits; NIH 3T3 viability, CellTiter-Glo ATP luminescence, 48-72 h; Potency, µM (titrated, usually from 96.7 µM), inactives show at the top dose activity change, negative = cytotoxicity, actives largely listed as inhibitors; note: nearly all actives have a fitted effect of over 55% in size
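Mouse fibroblast NIH 3T3 cells, 400 per well, received compound via pintool and were incubated for 48 or 72 hr prior to CellTiter-Glo ATP luminescence measurement.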
HEK293 tox: Cytotoxic Profiling in HEK 293 Cell Line of Diverse Libraries Using Quantitative High-Throughput Screening; AID 1345083, 2018; Potency, µM (doses to about 115 µM), for the others: top-dose activity change, negative = cytotoxicity, hits mostly inhibitors; 94,000 compounds, 6.6% hits; HEK 293 viability, ATP luminescence (CellTiter-Glo), 48-72 h; note: nearly all actives have a fitted effect of over 60% in size
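Luminescence from cellular ATP, measured with CellTiter-Glo, indicates HEK 293 viability. Cells plated at 250 cells/well are treated with compound for 48 or 72 hr at 37 degree Celsius before reagent addition.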
Active calls of the source: *; i = inactive; ? = inconclusive; / = no result shown; [ ] = another dose, or the depositor's remark. Unless noted, calls come from the whole dose curve; as a rule, active = well fitted curve in the direction sought with a large enough effect; inconclusive = small, poorly fitted or top-dose-only effect, or another doubt; inactive = no such curve, though single readings can be large; an effect the other way counts as inactive or inconclusive. % is set by controls: 0 for no effect and ±100 for the full control effect; potency is the fitted concentration of half-maximal effect.

SMILES | GPT2 inh | hNpr1 antagonist | Luciferase inh | NIH3T3 tox | HEK293 tox
COc1ccccc1-c1cccc(CN2CCCC(C(=O)NCCCc3ccccc3)C2)c1 (stereo not drawn) | 1% | / | / | 35µM* | ?
CN(C)C(=O)N1CCN(c2nccc(Nc3ccccc3F)n2)CC1 | 2% | / | / | -30% | -17%
O=C(NC1CCN(c2cc(-c3ccc(F)cc3)[nH]n2)CC1)c1c[nH]c2ccccc12 | -22% | 0% | i | 32µM* | ?
CCCN1CCCC2(CCN(C(=O)c3cc(CC)[nH]c(=O)c3)C2)C1=O (stereo not drawn) | ? | 4% | i | -3% | -6%
CC(C)CN1C(=O)c2cccn2CC1CNC(=O)c1cccc(F)c1 (stereo not drawn) | i | 0% | i | 1% | ?
CC(C)(C)COC(=O)N1C[C@@H](CO)[C@@H]2Oc3c(F)cccc3[C@@H]21 | / | / | / | 32µM* | ?
COc1cc(CN2CCc3nc(N(C)C)[nH]c(=O)c3CC2)cc(OC)c1OC | -1% | -1% | i | -23% | 3%
O=C(NCc1cccnc1)c1ccc2c(c1)n(Cc1ccccc1)c(=O)c1ccnn12 | i | 0% | i | -6% | -13%
O=C(NCc1ccccc1F)c1cn2cc(-c3ccc(F)cc3)sc2n1 | 1%[88.5 µM] | / | / | -17%[138 µM] | -9%[172 µM]
C#CCNC[C@@H]1C=C(C)[C@H](Cc2nnc(-c3ccccc3F)o2)C[C@H]1C(C)C | 0%[88.5 µM] | -2%[70.6 µM] | i | ? | 71µM*
COc1cccc(C(=O)N2CCC(N3C[C@H](O)C[C@H]3C(=O)Nc3cccc(C)c3)CC2)c1 | 1% | 3% | i | 2% | i
CN(C)CCNC(=O)c1nc(-c2cccc(N3CCOCC3)c2)cc2c1ccn2C | 1%[88.5 µM] | 3%[70.6 µM] | i | ? | ?
COc1cc(NC(=O)c2cc3c(=O)[nH]c(C)cn3n2)cc(OC)c1OC | -15% | -1% | ? | ? | -29%
COC(=O)[C@@H]1Cc2c([nH]c3ccccc23)[C@H]2C[C@@H](NCCNC(C)=O)C[C@@H](c3ccc(C(C)C)cc3)N21 | -2% | -25% | i | 28µM* | 13µM*
Cc1ccc(Nc2ccnc(N3CCCN([S+](=O)([O-])c4cccs4)C3)n2)cc1 | 1% | / | / | ? | 25µM*
CCn1ccc(C(=O)N2CC[C@H](c3nc(C)no3)[C@H](NC(=O)C3CC3)C2)n1 | -1% | 0% | i | i | -5%
CC(=O)N[C@H](Cc1ccc(O)cc1)C(=O)N[C@H](CCCN=C(N)N)C(=O)N[C@H](Cc1ccccc1)C(N)=O | i | / | / | / | /
CC(C)CNc1ccc2c(n1)C(C)(C(=O)NC1CCC(O)CC1)CN(Cc1ccccc1)C2 (stereo not drawn) | 0% | -11% | i | 45µM* | ?
Cc1nn(-c2ccccc2)c2c1C(C)N(CC1CN(C(=O)c3ccccc3Cl)C1)C2=O (stereo not drawn) | / | / | / | ? | 50µM*
Cc1ccccc1C(=O)N1CCCC1C(=O)N1CCC(c2nc3ccncc3[nH]2)C1 (stereo not drawn) | 4% | / | / | -11% | -3%
Cn1nc(-c2ccncc2)cc1NC(=O)Cc1ccccc1 | i | / | / | ? | 0%[172 µM]
Cn1cccc1CN1CCC2(CC1)CN(Cc1ccccc1)CC2CO (stereo not drawn) | i | 1% | i | ? | ?
COc1ccc(CN2Cc3cc(NC(=O)c4ccc([N+](=O)[O-])cc4)ccc3OC(C)C2=O)c(OC)c1 (stereo not drawn) | i | -1% | i | -35% | -4%
O=C(Nc1ccccc1)N1Cc2[nH]cnc2C[C@H]1c1nc(-c2ccc3c(c2)OCO3)no1 | -6%[88.5 µM] | -11%[70.6 µM] | ? | ? | -26%[172 µM]
COc1ccc(-c2cn3cc(C(=O)NCc4cccc(C(F)(F)F)c4)nc3s2)cc1 | ? | / | / | ? | 35µM*
SMILES | GPT2 inh | hNpr1 antagonist | Luciferase inh | NIH3T3 tox | HEK293 tox
O=C(c1cnccn1)N1CCC2(CC1)NC(=O)N(Cc1cccc(Cl)c1)C2=O | i | -22% | i | -20% | -10%
N#Cc1cccc(C(=O)N2CCNc3cnc(Nc4cccc(F)c4)nc3C2)c1 | i | 28µM* | i | ? | ?
COc1cccc(NC(=O)c2ccc3c(c2)NC(C)(COc2cccnc2)CO3)c1 (stereo not drawn) | -4%[88.5 µM] | 22µM* | ? | ? | 50µM*
COc1ccc(-c2nnc([C@H]3CCN(S(=O)(=O)Cc4ccccc4)C3)o2)cc1 | -8%[88.5 µM] | -3%[70.6 µM] | 50µM* | ? | ?
COc1ccc(N2CCN(C3CCCN(CC=C(C)C)C3)CC2)cc1 (stereo not drawn) | ? | -9% | i | -16% | -7%
CC(C)CC(=O)N1CCC(Oc2nccnc2N(C)C)C1 (stereo not drawn) | -5% | 3% | 32µM* | 3% | -5%
CCCS(=O)(=O)N1CCC(N2C(=O)C(OC)C23CCOCC3)CC1 (stereo not drawn) | -1% | 5% | i | -1% | -4%
Cc1cccc(NC(=O)Cn2c(-c3cccc(Cl)c3)nc(C)c(CCO)c2=O)c1 | 4% | -14% | i | ? | 40µM*
COc1ccccc1CN1CC(CNC(=O)Nc2ccccc2)C2(C1)CN(c1ccccc1)C2 (stereo not drawn) | -14% | -15% | i | ? | 79µM*
Cn1cnc(S(=O)(=O)NCCc2noc(-c3ccncc3)n2)c1 | i | ? | i | i | -2%
O=C(c1ccc(F)cc1)N1CCC2(CC1)Cc1ccccc1NC2=O | -4%[88.5 µM] | -1%[70.6 µM] | i | -15%[138 µM] | -47%[172 µM]
Cc1cccc(-c2cccc(CN3CCC(NC(=O)Cc4ccccn4)CC3)c2)c1 | i | / | / | 45µM* | ?
COc1ccccc1-c1cccc(C(=O)N2CCC[C@H]2C(=O)NCc2ccc(F)cc2F)c1 | 0% | / | / | ? | ?
CC(Oc1ccccc1)C(=O)N1CC(Oc2ccccc2-c2nc(-c3ccccc3)no2)C1 (stereo not drawn) | 0% | / | / | 35µM* | 45µM*
Clc1ccc(-c2ccc(CN3CC[C@H]4CC[C@@H](C3)N4)o2)cc1 | -5% | -12% | ? | 28µM* | 28µM*
Cn1cccc1CN1CCC2(CC1)CC(=O)N(c1ccccc1)c1ccccc1O2 | i | -23% | i | 40µM* | 22µM*
Cc1cccc(NC(=O)N2CCC(Cc3nc(-c4ccccc4)n[nH]3)CC2)c1 | i | 1% | i | -13% | i
CCOC(=O)c1cc2cc(NCC3=CC(C)(C)COc4ccc(OC)cc43)ccc2o1 | / | / | / | -35% | ?
COc1ccc(-c2cnc3[nH]cc(CC(=O)NC4CCOCC4)c3c2)cc1 | -4%[88.5 µM] | 4%[70.6 µM] | ? | 25µM* | ?
COc1cccc(-c2cccc(C(=O)N3CCN(C(=O)Nc4ccc(Cl)cc4)CC3)c2)c1 | -1% | / | / | ? | 89µM*
